# Assays:
# Experiment in all cases: DAPPL (digital affinity profiling via proximity ligation, sequencing); 10 mM Tris-HCl pH 7.5, 50 mM NaCl, 1 mM DTT, 4% glycerol, room temperature, 30 min; GST-TFs on glutathione beads, 16-mer random dsDNA library, 0.1% formaldehyde crosslink after washing; high values mean tight binding
# FEV = biological target: T1, FEV (Homo sapiens, UniProt Q99581 1-238); settings: protein: recombinant; tags: N-terminal GST; dsDNA, one strand shown
# T1 sequence: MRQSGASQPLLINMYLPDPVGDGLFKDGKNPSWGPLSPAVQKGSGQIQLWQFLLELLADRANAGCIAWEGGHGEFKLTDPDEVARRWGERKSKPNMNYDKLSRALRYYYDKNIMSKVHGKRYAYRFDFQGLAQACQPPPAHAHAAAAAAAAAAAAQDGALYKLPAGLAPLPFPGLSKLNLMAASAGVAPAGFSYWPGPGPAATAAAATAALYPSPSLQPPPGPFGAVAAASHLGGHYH
# How it was run: (§1)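 Binding signal is given per hexamer as its read frequency for a factor divided by its frequency in the tag-only sample. GST-fused human transcription factors were expressed in yeast, captured on glutathione beads, barcoded with DNA and pooled with that sample, then incubated with 200 nmole of a 16-mer random double-stranded DNA library in Tris/NaCl/DTT/glycerol buffer for 30 min at room temperature. The pools were then washed, crosslinked, proximity-ligated, amplified by PCR and sequenced on an Illumina NextSeq500.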
# ETV5 = ETV5 (Homo sapiens, UniProt P41161 1-510); settings: protein: recombinant; tags: N-terminal GST; dsDNA, one strand shown
# How it was run: as §1
# HSF1 = HSF1 (Homo sapiens, UniProt Q00613 1-529); settings: protein: recombinant; tags: N-terminal GST; chain copies: 3; dsDNA, one strand shown
# How it was run: as §1
# SPIC = biological target: T2, SPIC (Homo sapiens, UniProt Q8N5J4 1-248); settings: protein: recombinant; tags: N-terminal GST; dsDNA, one strand shown
# T2 sequence: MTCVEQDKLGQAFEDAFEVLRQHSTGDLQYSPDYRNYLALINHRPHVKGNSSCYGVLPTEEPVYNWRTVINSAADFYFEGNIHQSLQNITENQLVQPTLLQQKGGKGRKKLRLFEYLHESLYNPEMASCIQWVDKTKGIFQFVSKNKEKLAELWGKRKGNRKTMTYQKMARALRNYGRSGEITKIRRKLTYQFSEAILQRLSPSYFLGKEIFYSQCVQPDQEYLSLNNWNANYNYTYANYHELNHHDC
# How it was run: as §1
# ELF4 = ELF4 (Homo sapiens, UniProt Q99607 1-663); settings: protein: recombinant; tags: N-terminal GST; dsDNA, one strand shown
# How it was run: as §1
# ELK4 = biological target: T3, ELK4 (Homo sapiens, UniProt P28324-2 1-405); settings: protein: recombinant; tags: N-terminal GST; dsDNA, one strand shown
# T3 sequence: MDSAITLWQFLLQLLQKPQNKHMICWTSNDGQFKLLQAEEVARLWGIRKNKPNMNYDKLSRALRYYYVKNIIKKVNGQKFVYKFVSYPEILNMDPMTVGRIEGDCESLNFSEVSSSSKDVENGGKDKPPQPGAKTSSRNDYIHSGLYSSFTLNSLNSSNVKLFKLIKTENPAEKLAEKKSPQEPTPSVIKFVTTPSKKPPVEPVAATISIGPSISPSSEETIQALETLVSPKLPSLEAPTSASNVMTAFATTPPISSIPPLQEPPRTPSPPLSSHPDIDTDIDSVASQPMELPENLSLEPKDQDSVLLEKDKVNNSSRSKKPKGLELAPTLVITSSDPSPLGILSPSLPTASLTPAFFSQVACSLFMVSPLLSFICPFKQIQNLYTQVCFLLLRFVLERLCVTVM
# How it was run: as §1
# ETV2 = biological target: T4, ETV2 (Homo sapiens, UniProt O00321 1-342); settings: protein: recombinant; tags: N-terminal GST; dsDNA, one strand shown
# T4 sequence: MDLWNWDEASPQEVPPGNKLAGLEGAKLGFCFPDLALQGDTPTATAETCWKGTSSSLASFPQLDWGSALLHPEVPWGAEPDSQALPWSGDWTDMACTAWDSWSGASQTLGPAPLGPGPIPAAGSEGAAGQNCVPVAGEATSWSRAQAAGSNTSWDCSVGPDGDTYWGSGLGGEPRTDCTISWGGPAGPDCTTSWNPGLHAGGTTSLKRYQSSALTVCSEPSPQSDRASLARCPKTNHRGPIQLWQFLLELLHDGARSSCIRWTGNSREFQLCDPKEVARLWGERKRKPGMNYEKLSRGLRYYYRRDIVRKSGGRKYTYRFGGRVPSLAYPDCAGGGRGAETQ
# How it was run: as §1
# ELF3 = biological target: T5, ELF3 (Homo sapiens, UniProt P78545 1-371); settings: protein: recombinant; tags: N-terminal GST; dsDNA, one strand shown
# T5 sequence: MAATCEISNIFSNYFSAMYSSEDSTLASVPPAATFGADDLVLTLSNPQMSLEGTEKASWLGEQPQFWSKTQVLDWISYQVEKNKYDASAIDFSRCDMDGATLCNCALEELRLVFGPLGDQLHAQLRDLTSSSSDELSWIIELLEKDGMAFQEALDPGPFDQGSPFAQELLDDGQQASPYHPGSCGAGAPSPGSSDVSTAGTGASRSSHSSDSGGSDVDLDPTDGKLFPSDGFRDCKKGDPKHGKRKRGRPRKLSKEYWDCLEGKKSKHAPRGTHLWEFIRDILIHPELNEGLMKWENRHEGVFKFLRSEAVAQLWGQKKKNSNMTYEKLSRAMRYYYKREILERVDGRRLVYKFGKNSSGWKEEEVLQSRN
# How it was run: as §1
# CRX = CRX (Homo sapiens, UniProt O43186 1-299); settings: protein: recombinant; tags: N-terminal GST; dsDNA, one strand shown
# How it was run: as §1
# ETV1 = ETV1 (Homo sapiens, UniProt P50549 1-477); settings: protein: recombinant; tags: N-terminal GST; dsDNA, one strand shown
# How it was run: as §1
# ERF = biological target: T6, ERF (Homo sapiens, UniProt P50548 1-548); settings: protein: recombinant; tags: N-terminal GST; dsDNA, one strand shown
# T6 sequence: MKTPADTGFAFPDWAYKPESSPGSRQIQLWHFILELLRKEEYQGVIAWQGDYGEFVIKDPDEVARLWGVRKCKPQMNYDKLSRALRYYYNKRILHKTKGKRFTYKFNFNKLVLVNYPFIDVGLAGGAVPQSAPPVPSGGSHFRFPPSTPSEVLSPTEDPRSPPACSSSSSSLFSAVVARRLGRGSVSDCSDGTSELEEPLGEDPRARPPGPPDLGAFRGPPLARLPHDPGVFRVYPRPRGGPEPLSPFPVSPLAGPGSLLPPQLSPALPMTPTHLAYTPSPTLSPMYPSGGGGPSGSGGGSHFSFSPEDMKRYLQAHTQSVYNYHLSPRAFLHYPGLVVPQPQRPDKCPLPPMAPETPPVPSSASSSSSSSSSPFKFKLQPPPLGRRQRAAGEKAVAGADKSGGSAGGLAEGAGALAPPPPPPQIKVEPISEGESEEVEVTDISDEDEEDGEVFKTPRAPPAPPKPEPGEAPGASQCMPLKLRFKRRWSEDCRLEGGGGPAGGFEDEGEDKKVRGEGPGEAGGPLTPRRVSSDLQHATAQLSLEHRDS
# How it was run: as §1
# ETV3L = biological target: T7, ETV3L (Homo sapiens, UniProt Q6ZN32 1-361); settings: protein: recombinant; tags: N-terminal GST; dsDNA, one strand shown
# T7 sequence: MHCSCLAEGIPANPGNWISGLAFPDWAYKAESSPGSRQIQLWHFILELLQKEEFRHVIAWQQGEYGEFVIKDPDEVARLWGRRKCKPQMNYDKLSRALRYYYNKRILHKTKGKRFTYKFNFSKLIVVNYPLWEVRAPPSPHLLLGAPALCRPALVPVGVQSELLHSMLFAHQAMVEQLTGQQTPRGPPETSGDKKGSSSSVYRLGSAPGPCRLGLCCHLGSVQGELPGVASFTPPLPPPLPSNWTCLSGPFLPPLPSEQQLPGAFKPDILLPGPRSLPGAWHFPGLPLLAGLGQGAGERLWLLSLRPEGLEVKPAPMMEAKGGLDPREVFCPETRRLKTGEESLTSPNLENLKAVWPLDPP
# How it was run: as §1
# ETS2 = biological target: T8, ETS2 (Homo sapiens, UniProt P15036 1-469); settings: protein: recombinant; tags: N-terminal GST; dsDNA, one strand shown
# T8 sequence: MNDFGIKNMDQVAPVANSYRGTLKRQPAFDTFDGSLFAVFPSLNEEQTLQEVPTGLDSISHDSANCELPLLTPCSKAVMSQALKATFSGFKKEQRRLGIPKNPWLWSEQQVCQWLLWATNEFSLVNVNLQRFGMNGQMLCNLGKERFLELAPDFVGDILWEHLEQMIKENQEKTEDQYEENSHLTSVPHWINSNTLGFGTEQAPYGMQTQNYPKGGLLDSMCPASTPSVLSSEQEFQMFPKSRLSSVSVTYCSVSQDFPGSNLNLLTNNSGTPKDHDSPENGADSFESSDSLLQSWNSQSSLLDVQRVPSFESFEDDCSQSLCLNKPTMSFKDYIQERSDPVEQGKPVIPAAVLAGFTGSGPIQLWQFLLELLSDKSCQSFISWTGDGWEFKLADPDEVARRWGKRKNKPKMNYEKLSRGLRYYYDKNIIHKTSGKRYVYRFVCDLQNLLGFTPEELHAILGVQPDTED
# How it was run: as §1
# SPDEF = biological target: T9, SPDEF (Homo sapiens, UniProt O95238 1-335); settings: protein: recombinant; tags: N-terminal GST; dsDNA, one strand shown
# T9 sequence: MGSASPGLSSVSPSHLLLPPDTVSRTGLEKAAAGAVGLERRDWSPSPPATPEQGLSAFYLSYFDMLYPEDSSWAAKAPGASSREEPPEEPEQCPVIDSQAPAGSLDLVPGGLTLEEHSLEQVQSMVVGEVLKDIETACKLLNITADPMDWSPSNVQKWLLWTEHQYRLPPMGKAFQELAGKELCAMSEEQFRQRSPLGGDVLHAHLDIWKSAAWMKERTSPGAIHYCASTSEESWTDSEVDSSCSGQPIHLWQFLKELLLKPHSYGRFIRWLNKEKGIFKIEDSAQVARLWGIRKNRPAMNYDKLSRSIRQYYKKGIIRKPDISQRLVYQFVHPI
# How it was run: as §1
# ETV7 = biological target: T10, ETV7 (Homo sapiens, UniProt Q9Y603 1-341); settings: protein: recombinant; tags: N-terminal GST; dsDNA, one strand shown
# T10 sequence: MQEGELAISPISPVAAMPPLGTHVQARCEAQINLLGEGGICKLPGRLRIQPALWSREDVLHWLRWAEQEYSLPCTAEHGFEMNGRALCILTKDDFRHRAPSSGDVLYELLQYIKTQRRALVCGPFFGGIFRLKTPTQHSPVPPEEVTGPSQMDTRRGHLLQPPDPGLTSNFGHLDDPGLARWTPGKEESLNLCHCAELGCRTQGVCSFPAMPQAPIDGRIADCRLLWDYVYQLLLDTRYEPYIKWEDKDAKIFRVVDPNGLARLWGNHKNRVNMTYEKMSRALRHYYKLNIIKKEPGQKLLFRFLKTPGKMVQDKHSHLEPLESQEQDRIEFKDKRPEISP
# How it was run: as §1
# ELF5 = biological target: T11, ELF5 (Homo sapiens, UniProt Q9UKW6-2 1-255); settings: protein: recombinant; tags: N-terminal GST; dsDNA, one strand shown
# T11 sequence: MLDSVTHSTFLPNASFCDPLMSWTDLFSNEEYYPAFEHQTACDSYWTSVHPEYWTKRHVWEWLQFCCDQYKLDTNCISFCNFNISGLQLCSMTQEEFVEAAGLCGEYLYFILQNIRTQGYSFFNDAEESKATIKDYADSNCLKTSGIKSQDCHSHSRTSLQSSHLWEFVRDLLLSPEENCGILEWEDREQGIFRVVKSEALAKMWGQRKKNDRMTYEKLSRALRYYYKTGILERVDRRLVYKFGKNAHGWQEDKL
# How it was run: as §1
# ETV3 = biological target: T12, ETV3 (Homo sapiens, UniProt P41162-2 1-143); settings: protein: recombinant; tags: N-terminal GST; dsDNA, one strand shown
# T12 sequence: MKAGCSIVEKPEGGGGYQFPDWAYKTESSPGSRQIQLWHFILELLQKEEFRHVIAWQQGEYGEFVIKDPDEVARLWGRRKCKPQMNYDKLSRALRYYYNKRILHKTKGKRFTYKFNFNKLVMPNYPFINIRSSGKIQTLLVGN
# How it was run: as §1
# ETV6 = ETV6 (Homo sapiens, UniProt P41212 1-452); settings: protein: recombinant; tags: N-terminal GST; dsDNA, one strand shown
# How it was run: as §1
# ELF4, sequence (Q99607 whole entry): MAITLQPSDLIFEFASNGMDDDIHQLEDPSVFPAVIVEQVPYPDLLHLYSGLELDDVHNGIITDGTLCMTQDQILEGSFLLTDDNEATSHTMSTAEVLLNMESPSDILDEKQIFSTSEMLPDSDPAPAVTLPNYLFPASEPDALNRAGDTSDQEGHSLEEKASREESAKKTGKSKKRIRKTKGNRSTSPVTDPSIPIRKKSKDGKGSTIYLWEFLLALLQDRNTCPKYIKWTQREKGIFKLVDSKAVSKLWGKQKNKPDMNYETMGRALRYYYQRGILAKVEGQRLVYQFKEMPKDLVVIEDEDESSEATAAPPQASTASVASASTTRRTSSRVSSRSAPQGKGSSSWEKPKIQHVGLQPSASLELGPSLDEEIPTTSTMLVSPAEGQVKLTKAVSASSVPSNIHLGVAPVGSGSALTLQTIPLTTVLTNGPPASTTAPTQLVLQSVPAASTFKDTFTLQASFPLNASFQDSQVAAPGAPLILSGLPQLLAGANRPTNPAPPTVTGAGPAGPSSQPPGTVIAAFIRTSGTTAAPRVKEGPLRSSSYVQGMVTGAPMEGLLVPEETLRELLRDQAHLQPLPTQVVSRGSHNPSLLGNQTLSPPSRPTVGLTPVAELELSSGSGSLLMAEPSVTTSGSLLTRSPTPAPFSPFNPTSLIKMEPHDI
# ETV5, sequence (P41161 whole entry): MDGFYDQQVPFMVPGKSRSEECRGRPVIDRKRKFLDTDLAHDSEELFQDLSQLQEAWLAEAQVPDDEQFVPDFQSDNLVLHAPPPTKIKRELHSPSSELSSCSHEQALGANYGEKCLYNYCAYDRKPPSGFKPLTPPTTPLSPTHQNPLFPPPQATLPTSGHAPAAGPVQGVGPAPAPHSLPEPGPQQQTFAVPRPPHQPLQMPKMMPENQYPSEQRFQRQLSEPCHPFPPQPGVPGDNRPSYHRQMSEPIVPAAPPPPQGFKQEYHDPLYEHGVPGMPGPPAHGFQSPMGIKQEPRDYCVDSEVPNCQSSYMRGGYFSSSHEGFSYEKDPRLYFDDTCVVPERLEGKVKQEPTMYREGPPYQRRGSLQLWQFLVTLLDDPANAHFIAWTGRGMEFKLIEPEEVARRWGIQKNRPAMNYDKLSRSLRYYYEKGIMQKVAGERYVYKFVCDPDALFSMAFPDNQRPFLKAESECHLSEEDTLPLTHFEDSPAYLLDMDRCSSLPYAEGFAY
# HSF1, sequence (Q00613 whole entry): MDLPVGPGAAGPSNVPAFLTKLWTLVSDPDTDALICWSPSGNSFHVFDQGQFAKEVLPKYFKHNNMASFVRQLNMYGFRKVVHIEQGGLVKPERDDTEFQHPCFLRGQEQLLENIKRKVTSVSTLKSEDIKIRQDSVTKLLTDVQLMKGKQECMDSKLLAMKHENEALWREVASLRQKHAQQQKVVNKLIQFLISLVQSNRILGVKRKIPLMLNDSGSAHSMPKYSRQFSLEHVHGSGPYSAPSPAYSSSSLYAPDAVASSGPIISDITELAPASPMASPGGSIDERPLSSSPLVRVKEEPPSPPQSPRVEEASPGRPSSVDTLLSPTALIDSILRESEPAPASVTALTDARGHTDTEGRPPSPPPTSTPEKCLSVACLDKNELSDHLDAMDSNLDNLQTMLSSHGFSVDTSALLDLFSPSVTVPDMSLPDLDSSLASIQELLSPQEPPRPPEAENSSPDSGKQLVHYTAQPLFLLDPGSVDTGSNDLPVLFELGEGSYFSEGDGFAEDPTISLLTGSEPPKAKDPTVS
# ETV1, sequence (P50549 whole entry): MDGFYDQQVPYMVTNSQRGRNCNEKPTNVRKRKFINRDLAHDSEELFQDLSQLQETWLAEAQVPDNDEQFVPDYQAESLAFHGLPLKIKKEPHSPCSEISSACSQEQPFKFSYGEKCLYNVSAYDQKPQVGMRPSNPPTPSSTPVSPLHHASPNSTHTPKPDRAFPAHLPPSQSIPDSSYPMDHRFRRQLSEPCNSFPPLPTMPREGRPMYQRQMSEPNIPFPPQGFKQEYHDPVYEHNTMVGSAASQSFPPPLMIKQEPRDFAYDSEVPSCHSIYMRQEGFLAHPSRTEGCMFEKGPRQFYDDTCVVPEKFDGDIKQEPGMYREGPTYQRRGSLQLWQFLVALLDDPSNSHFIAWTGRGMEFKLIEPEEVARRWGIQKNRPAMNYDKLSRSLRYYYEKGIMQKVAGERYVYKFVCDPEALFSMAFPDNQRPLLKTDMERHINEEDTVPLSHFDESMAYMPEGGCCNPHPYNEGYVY
# ETV6, sequence (P41212 whole entry): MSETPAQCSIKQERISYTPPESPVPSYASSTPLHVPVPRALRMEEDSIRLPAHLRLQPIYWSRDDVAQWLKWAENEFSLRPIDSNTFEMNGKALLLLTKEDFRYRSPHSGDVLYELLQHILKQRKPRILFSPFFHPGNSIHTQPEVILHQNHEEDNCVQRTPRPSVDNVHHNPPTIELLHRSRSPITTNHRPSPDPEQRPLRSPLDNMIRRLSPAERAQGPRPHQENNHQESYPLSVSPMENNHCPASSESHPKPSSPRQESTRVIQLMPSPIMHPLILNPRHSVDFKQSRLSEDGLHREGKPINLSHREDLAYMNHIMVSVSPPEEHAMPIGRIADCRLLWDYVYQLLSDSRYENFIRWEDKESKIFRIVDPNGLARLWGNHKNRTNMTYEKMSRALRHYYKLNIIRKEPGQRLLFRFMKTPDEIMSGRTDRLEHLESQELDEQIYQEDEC
# CRX, sequence (O43186 whole entry): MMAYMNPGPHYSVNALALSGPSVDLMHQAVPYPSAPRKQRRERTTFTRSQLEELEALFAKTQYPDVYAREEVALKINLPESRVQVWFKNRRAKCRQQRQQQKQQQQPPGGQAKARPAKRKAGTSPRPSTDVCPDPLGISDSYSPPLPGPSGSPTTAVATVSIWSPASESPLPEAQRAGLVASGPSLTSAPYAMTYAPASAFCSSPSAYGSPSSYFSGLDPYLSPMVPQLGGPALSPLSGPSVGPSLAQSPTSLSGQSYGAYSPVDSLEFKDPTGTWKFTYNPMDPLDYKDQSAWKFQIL
sequence,measurement,setting,value
TTTCTC,binding signal,FEV,"1.52 fold enrichment (6-mer frequency, TF over GST control)"
same,binding signal,ETV5,"1.53 fold enrichment (6-mer frequency, TF over GST control)"
same,binding signal,HSF1,"2.63 fold enrichment (6-mer frequency, TF over GST control)"
same,binding signal,SPIC,"1.55 fold enrichment (6-mer frequency, TF over GST control)"
same,binding signal,ELF4,"1.6 fold enrichment (6-mer frequency, TF over GST control)"
same,binding signal,ELK4,"1.78 fold enrichment (6-mer frequency, TF over GST control)"
same,binding signal,ETV2,"1.65 fold enrichment (6-mer frequency, TF over GST control)"
same,binding signal,ELF3,"1.86 fold enrichment (6-mer frequency, TF over GST control)"
same,binding signal,CRX,"1.67 fold enrichment (6-mer frequency, TF over GST control)"
same,binding signal,ETV1,"1.46 fold enrichment (6-mer frequency, TF over GST control)"
same,binding signal,ERF,"1.58 fold enrichment (6-mer frequency, TF over GST control)"
same,binding signal,ETV3L,"1.68 fold enrichment (6-mer frequency, TF over GST control)"
same,binding signal,ETS2,"1.77 fold enrichment (6-mer frequency, TF over GST control)"
same,binding signal,SPDEF,"1.49 fold enrichment (6-mer frequency, TF over GST control)"
same,binding signal,ETV7,"1.57 fold enrichment (6-mer frequency, TF over GST control)"
same,binding signal,ELF5,"1.56 fold enrichment (6-mer frequency, TF over GST control)"
same,binding signal,ETV3,"1.62 fold enrichment (6-mer frequency, TF over GST control)"
same,binding signal,ETV6,"1.65 fold enrichment (6-mer frequency, TF over GST control)"
